Experimental findings from PubChem BioAssay AID1345083 (National Center for Advancing Translational Sciences (NCATS), 2018) are described below.

Each structure is given as a SMILES string. The campaign covered roughly 94,000 compounds. About 6,200 (6.6%) were called active. A call without a number means that no potency is given here. Roughly 31% stayed inconclusive and do not appear here. The call rests on the fitted dose curve; in most records, active means well fitted inhibition curve with a large enough effect; inconclusive means small, poorly fitted or top-dose-only effect; inactive means flat fitted curve, though single readings scatter. Only a selection was taken, and actives are over-represented in it overall.
Potency means the concentration at half of the fitted maximal effect.

The assay can be described thus: Cytotoxic Profiling in HEK 293 Cell Line of Diverse Libraries Using Quantitative High-Throughput Screening. Further: nearly all actives have a fitted effect of over 60% in size. As to conditions: HEK 293 viability, ATP luminescence (CellTiter-Glo), 48-72 h; series mostly up to 115 µM. Summed up:
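HEK 293 seeded at 250 cells/well receive compound via pintool. After 48 or 72 hr at 37 degree Celsius, 5% CO2 and 95% humidity, CellTiter-Glo is dispensed and luminescence read following 10 min at room temperature.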
Regarding `CC(=O)N1CCC([C@@H]2CN(Cc3cc(F)c(F)cc3F)C[C@H]2CO)CC1`, the Potency entry was “inactive”. In the case of `O=C1NCCCCCN(Cc2cccnc2)[C@@H]2CN(C(=O)C3CCCCC3)CC[C@@H]12`, the Potency entry is “inactive”. Take `CCN(C1CCN(C)CC1)C1CN(C(=O)c2nccc3ccccc23)C1`: the Potency result is “inactive”. For the molecule `COCCn1ccc2cc(C(=O)Nc3ccc4c(c3)C(=O)N3CCC[C@H]3C(=O)N4)ccc21`, the Potency result is “inactive”. In the case of `CNC(=O)[C@@H]1CN(Cc2cccc(OC)c2)C[C@H]1CO` it was “inactive”. As for `c1cc2c(cc1-c1n[nH]c(C3CCOCC3)n1)OCO2`, the Potency entry was “inactive”. Take `COCCS(=O)(=O)c1ncc(CN2CCCCO2)n1Cc1ccccc1`: the Potency result is “inactive”. With `Cn1cccc1C(=O)N1CC[C@@H]2NC(=O)[C@H]3C[C@H](NC(=O)C4CC4)CN3C(=O)[C@H]21`, the Potency result is “inactive”. Consider `CN(Cc1csc(-c2ccccc2)n1)c1cc(C2CC(O)C2)nc(N)n1` (stereo not given), for which the Potency is 25.1 µM (active). On to `c1ccc(-c2nc(C3CCOCC3)nn2CC2COCCO2)cc1` (stereo not given), for which the Potency entry was “inactive”.

With `O=C(CCCc1ccccc1)Nc1ccc(-c2nnc3n2CCCC3)cc1`, the Potency entry was “inactive”. With `Cc1ncsc1C1N(C2CCN(C(=O)C3CC3)CC2)C(=O)C12CCCC2` (stereo not given), the Potency result is “inactive”. In the case of `COc1ccc(S(=O)(=O)N2CCc3c(C(=O)NCCc4ccccn4)cccc32)cc1` it was 44.7 µM (active); in that of `O=C(NCCc1ccccc1)C1CCCN1C(=O)c1cccc(-c2ccccn2)c1` (stereo not given), “inactive”. As to `O=C(NC1CCCCC1)N1CCCCC1c1noc(COCC2CC2)n1` (stereo not given), the Potency entry is “inactive”.

As to `CC(C)CCN1CCc2c(n(Cc3cccnc3)n(-c3ccccc3)c2=O)C1`, the Potency result was “inactive”. In the case of `O=C(c1ccc(C(F)(F)F)cc1)N1CCC2(C1)C(=NC1CCCC1)NC(=O)N2c1cccnc1` (stereo not given) it was “inactive”. With `COCC(=O)N(C1CCOCC1)C1CCN(C(=O)c2cccc(OC)c2)CC1` the entry was “inactive”; with `O=C(NCC1CCNCC1)c1ccc(C2CCNC2)cc1` (stereo not given), “inactive”. In the case of `C[C@H](C(=O)N1Cc2ccccc2CC2(CCN(Cc3ccncc3)CC2)C1)c1ccccc1` it was 50.1 µM (active); in that of `Cn1nnc(-c2ccc(C(=O)N[C@H]3C[C@@H]4OCC[C@H]34)cc2)n1`, “inactive”; in that of `CCc1cccc(NC(=O)C2(C)CCCCC(=O)N2)c1` (stereo not given), “inactive”. As for `O=C(CC1Cc2ccccc2C1)N1CCN(CCO)CC(O)C1` (stereo not given), the Potency result is “inactive”. For the molecule `O=C(NCc1ccc(F)cc1)c1ccc2nnc(Cc3ccco3)n2c1`, the Potency entry is “inactive”.

`C=C(C)CCC(C)N1CCC(N2CCC(C(=O)NCc3ccccn3)CC2)CC1` (stereo not given): the Potency entry is “inactive”. Regarding `CCCNC(=O)N(C1CCOCC1)C1CCN(S(=O)(=O)c2ccc(F)cc2)CC1`, the Potency result was “inactive”. With `COCCC(=O)N1C[C@@H](COC)[C@H](c2nc(C)no2)C1` the entry was “inactive”. As for `COC(=O)N1CCN(C(=O)c2cccc(-c3ccccc3OC)c2)CC1`, the Potency was 63.1 µM (active).

Consider `CCN(C1CCOCC1)C1CN(C(=O)C2CCC2)C1`, for which the Potency result is “inactive”. As for `CC(C)(C)c1ccnc(N[C@H]2CO[C@H]3[C@@H]2OC[C@@H]3NC(=O)CC2(CC(=O)O)CCCC2)n1`, the Potency entry is “inactive”. As to `O=C(NC[C@H]1Cn2c(-c3ccc(F)cc3)cnc2CO1)C1CC1`, the Potency entry is “inactive”. With `Cc1nn(-c2cccc(Br)c2)c(C)c1[C@@H]1C=C[C@@H](NS(=O)(=O)c2ccccc2)C1` the figure was 44.7 µM (active); with `Cc1nn(-c2ccc(C(C)C)cc2)c(C)c1[C@@H]1C=C[C@@H](NC(=S)NCC(C)C)C1`, 25.1 µM (active).

In the case of `CC(C)c1ccc(S(=O)(=O)N(C)CC2CCOC2)cc1` (stereo not given), the Potency result was “inactive”.

For the molecule `Cc1noc(C)c1[S+](=O)([O-])N1CCCC(c2nnc3n2C(C(=O)O)CC3)C1` (stereo not given), the Potency result is “inactive”. With `CC(=O)N1CC2(CCN(CCCn3ccnc3C)CC2)CC1C(=O)O` (stereo not given) the entry was “inactive”.

`CC(C)N1Cc2cc(C(=O)O)sc2C1`: the Potency entry is “inactive”. With `O=C(Nc1ccccc1F)N1CCc2nnc(C3CC3)n2CC1` the entry was “inactive”.

As for `CCCc1noc(-c2ccn3c(CNC(=O)c4ccc(N(C)C)cc4)nnc3c2)n1`, the Potency entry was “inactive”.

With `COc1ccc(CNC(=O)C2CCCCN2Cc2ccc(-c3ccccc3OC)cc2)cc1` (stereo not given), the Potency is 31.6 µM (active). As for `CC1=C[C@@H](CNS(=O)(=O)c2cccc(C#N)c2)[C@H](C(C)C)C[C@H]1CC(=O)N(C)Cc1cccnc1`, the Potency was 39.8 µM (active). In the case of `Cn1cc(-c2ccsc2)c2nc(CN3CCNC(=O)C3)cn2c1=O` it was “inactive”.

`CC1(C(=O)O)CCN(C(=O)C2CCCC2)CC1`: the Potency entry was “inactive”. Turning to `O=C(CCCc1ccccc1)NCCC1CCN(C(=O)Nc2cc(F)cc(F)c2)CC1`, the Potency entry is “inactive”. In the case of `COc1ccccc1-c1onc(C)c1C(=O)NCc1ccc(Cl)cc1` it was “inactive”; in that of `O=C(NCCC1CCN(C(=O)Nc2cc(F)ccc2F)CC1)c1cc(F)ccc1F`, “inactive”; in that of `COCCOCc1nc(C2CCN(C(=O)c3ccncc3)CC2)no1`, “inactive”. `CC(C)Nc1ncc(C(=O)NC2CCCN(CCc3ccccc3)C2)cn1` (stereo not given): the Potency entry is “inactive”. With `COc1ccc(-c2cc(N3CCCC(NC(=O)c4cccc(Cl)c4)C3)n[nH]2)cc1` (stereo not given) the figure was 44.7 µM (active); with `COCc1cc(CN2C[C@H](NC(=O)CO)[C@@H](C3CC3)C2)ccc1OC`, “inactive”; with `O=C1CCN(C(=O)[C@@H](Cc2ccccc2)NS(=O)(=O)c2cccc3cccnc23)CCOCCN1`, “inactive”.

As to `CCCS(=O)(=O)N1Cc2c(ncn2Cc2ccc(Cl)cc2)C[C@H]1C(=O)OC`, the Potency result was “inactive”. Turning to `COc1cccc(-c2ccc(CN3CCCC3C(=O)NCc3ccccc3Cl)cc2)c1` (stereo not given), the Potency is 31.6 µM (active). Regarding `O=S(=O)(c1ccccc1)N1CCC(CCOc2ccccc2)C1` (stereo not given), the Potency was 79.4 µM (active). `COc1ccc(C(=O)N2CCCN(C(=O)C3CC3)C(c3ccccc3)CC(=O)NCC2)cn1` (stereo not given): the Potency entry is “inactive”. Turning to `COc1cccc(-c2ccc(CN3CCCC3C(=O)NC3CCCCC3)cc2)c1` (stereo not given), the Potency is 44.7 µM (active).

Take `Cc1nc(-c2ccccc2OC2CN(S(=O)(=O)c3cn(C)cn3)C2)no1`: the Potency result was “inactive”. With `Cc1ccccc1CN1CCC(N2CCCC(C(=O)NC3CC3)C2)CC1` (stereo not given) the entry was “inactive”; with `Cc1cccc(N2Cc3c(NCCCOC(C)C)ncnc3N(C)CC2=O)c1`, “inactive”; with `Cc1cnc(C)n1CCN`, “inactive”. Turning to `COCCOCC(=O)N1CCCC(c2nc(-c3cccnc3)no2)CCNC(=O)CC1` (stereo not given), the Potency entry is “inactive”. Take `Cc1cc(C[C@@H]2COC[C@@H]2NC(=O)C2CCN(C(=O)N(C)C)CC2)on1`: the Potency result is “inactive”. In the case of `COc1cccc(S(=O)(=O)N2CCC(n3cnnc3C3CC3)CC2)c1` it was “inactive”; in that of `CC1(C(=O)N2CCc3ccccc3C2)CCOCC1`, “inactive”. As to `COc1ccc(-c2cccc(C(=O)N3CCN(C(=O)c4ccc(F)cc4)CC3)c2)nn1`, the Potency entry is “inactive”.

Take `O=C(NCc1cccc(Cl)c1)c1ccc2nnc(Cc3ccc(Cl)cc3)n2c1`: the Potency was 44.7 µM (active). In the case of `Cc1nn(-c2ccc(C(C)C)cc2)c(C)c1[C@@H]1C=C[C@@H](NC(=O)Nc2ccccc2)C1` it was 39.8 µM (active). Take `CCCCc1ccc(NC(=O)Cn2ccn3nc(-c4ccc(F)cc4)c(CO)c3c2=O)cc1`: the Potency entry was “inactive”. On to `Cn1nccc1CN1CCc2nc(C3CC3)nc(-c3ccc(O)cc3)c2C1`, for which the Potency result is “inactive”. With `NC(=O)c1ccc(OC2CCN(C(=O)c3ccc(F)cc3)CC2)nc1` the entry was “inactive”; with `CC(C)(C)c1coc([C@@H]2COCCN2Cc2ccc(F)cc2)n1`, “inactive”; with `C#CCNC(=O)C1CCc2nnc(-c3ccccc3OC)n21` (stereo not given), “inactive”. With `O=C(COc1ccc(F)cc1)N1CCC2(CC1)NCCc1c2[nH]c2ccccc12` the figure was 44.7 µM (active).

`O=C(Nc1ccccc1Cl)N1CCC(Oc2ncccc2C(=O)N2CCCCC2)C1` (stereo not given): the Potency entry is “inactive”. In the case of `O=C1CC2(CCN(C(=O)c3ccccc3)C2)Nc2ccccc2N1` (stereo not given), the Potency entry is “inactive”. Regarding `COc1cccc(C(=O)N2C(C(=O)NC3CC3)COC23CCN(C(=O)c2ccc(F)cc2)CC3)c1` (stereo not given), the Potency entry was “inactive”. On to `COCC1CN(C2CCC2)CC12CCN(C(=O)C1CCN(C(C)=O)CC1)CC2` (stereo not given), for which the Potency entry was “inactive”. Regarding `O=S(=O)(c1ccccc1)N1CCC(F)(c2nc(Cc3ccccc3)no2)CC1`, the Potency was 44.7 µM (active).

For `COc1cc(CNCc2ccc(C)c(F)c2F)ccc1OCC(O)CN1CCC(O)CC1` (stereo not given), the Potency was 17.8 µM (active). With `O=C(COc1ccc(NC(=O)C2CC2)cn1)NCc1ccc(F)cc1F` the entry was “inactive”. In the case of `Cc1ccc(S(=O)(=O)N[C@@H]2CCOC[C@H]2OCC(=O)O)cc1` it was “inactive”; in that of `Cc1ccc(NC(=O)[C@@H]2CNC[C@H](C(=O)NCc3ccccn3)C2)cn1`, “inactive”. With `CCCNC(=O)C(NC(=O)c1cccc(C)c1)C1CCN(C(=O)CCc2ccccc2)CC1` (stereo not given) the entry was “inactive”; with `O=C(c1ccc(F)cc1)N1CCN(C(=O)c2nc3cccnc3n(C3CCCC3)c2=O)CC1`, “inactive”; with `C=CCN1CCN(C(=O)C2CCCN(C(=O)c3ccccc3)CCC(=O)NCC2)CC1` (stereo not given), “inactive”.

For `COCC1CCCCN1c1ccc(C(=O)NCCCc2ccccn2)cn1` (stereo not given), the Potency entry is “inactive”.

Take `O=C(NCC(=O)N1CCC(c2ccccc2)CC1)c1ccc(-c2cccc(C(F)(F)F)c2)cc1`: the Potency result was “inactive”. With `O=C(c1ccccc1F)N1CCC2(CC1)N(c1ccccc1)C(=O)CS2(=O)=O` the entry was “inactive”; with `COc1ccc2cc(-c3[nH]ncc3CN3CCN(c4cccc(C)n4)CC3)ccc2c1`, 20 µM (active); with `COc1ccc(N2C(=O)CSC23CCN(C(=O)c2ccc(C)cc2)CC3)cc1`, “inactive”. With `CC1(COCC2CC2)COc2ccc(C(=O)NCc3cccnc3)cc2N1` (stereo not given), the Potency entry was “inactive”. With `COC(=O)[C@H](CC1CCCCC1)NC(=O)[C@@H]1CN(C(=O)c2ccc(N(C)C)cc2)CCN1C(C)=O` the entry was “inactive”; with `COc1ccccc1C(O)c1nc(Nc2ccc(C(F)(F)F)cc2)n[nH]1` (stereo not given), 89.1 µM (active). With `O=C(NCCNC(=O)c1ccccc1F)c1ccc(-c2cccc(C(F)(F)F)c2)cc1` the entry was “inactive”; with `COc1ccc(C(=O)N[C@@H]2CCC[C@@H]2C(=O)NCc2cccc(OC)c2)cc1`, “inactive”.
